# From article PMC7156710, “The Sox2 transcription factor binds RNA”
# Assays:
# Assay in all cases: fluorescence anisotropy; 10 mM Tris-HEPES pH 7.5, 8% Ficoll, 0.05% NP-40, 135 mM KCl, 15 mM NaCl, 1 mM DTT, 0.1 mg/mL BSA; 2 nM DNA or 3 nM RNA; low values mean tight binding
# Settings in all cases: protein: recombinant; tags: N-terminal His6 and thrombin site, not removed; label: FAM; only (+) strand given; dsDNA, one strand shown
# [1] = biological target: Sox2-HMG (His6 retained) E78A (Homo sapiens, UniProt P48431 38-121, E78A)
# Procedure, shortened: (§1)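 Alanine-substituted Sox2-HMG domains were made by site-directed mutagenesis and Ni-NTA purified with the His6 tag retained. They were titrated against 2 nM fluorescein-labeled DNA or 3 nM fluorescein-labeled RNA in Tris-HEPES pH 7.5 binding buffer for at least 1 h. Polarization was read on a CLARIOstar, with triplicate titrations each read three times. Dissociation constants were fit in Kaleidagraph and expressed as the mutant-to-wild-type ratio.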
# [2] = biological target: Sox2-HMG (His6 retained) S72A (Homo sapiens, UniProt P48431 38-121, S72A)
# Procedure, shortened: as §1
# [3] = biological target: Sox2-HMG (His6 retained) E104A (Homo sapiens, UniProt P48431 38-121, E104A)
# Procedure, shortened: as §1
# [4] = biological target: Sox2-HMG (His6 retained) K58A (Homo sapiens, UniProt P48431 38-121, K58A)
# Procedure, shortened: as §1
# [5] = biological target: Sox2-HMG (His6 retained) H67A (Homo sapiens, UniProt P48431 38-121, H67A)
# Procedure, shortened: as §1
# [6] = biological target: Sox2-HMG (His6 retained) K42A (Homo sapiens, UniProt P48431 38-121, K42A)
# Procedure, shortened: as §1
# [7] = biological target: Sox2-HMG (His6 retained) M45A (Homo sapiens, UniProt P48431 38-121, M45A)
# Procedure, shortened: as §1
# [8] = biological target: Sox2-HMG (His6 retained) N63A (Homo sapiens, UniProt P48431 38-121, N63A)
# Procedure, shortened: as §1
# [9] = biological target: Sox2-HMG (His6 retained) K115A (Homo sapiens, UniProt P48431 38-121, K115A)
# Procedure, shortened: as §1
# [10] = biological target: Sox2-HMG (His6 retained) E70A (Homo sapiens, UniProt P48431 38-121, E70A)
# Procedure, shortened: as §1
# [11] = biological target: Sox2-HMG (His6 retained) K87A (Homo sapiens, UniProt P48431 38-121, K87A)
# Procedure, shortened: as §1
# [12] = biological target: Sox2-HMG (His6 retained) W79A (Homo sapiens, UniProt P48431 38-121, W79A)
# Procedure, shortened: as §1
# [13] = biological target: Sox2-HMG (His6 retained) E62A (Homo sapiens, UniProt P48431 38-121, E62A)
# Procedure, shortened: as §1
# [14] = biological target: Sox2-HMG (His6 retained) R114A (Homo sapiens, UniProt P48431 38-121, R114A)
# Procedure, shortened: as §1
# [15] = biological target: Sox2-HMG (His6 retained) S69A (Homo sapiens, UniProt P48431 38-121, S69A)
# Procedure, shortened: as §1
# [16] = biological target: Sox2-HMG (His6 retained) R96A (Homo sapiens, UniProt P48431 38-121, R96A)
# Procedure, shortened: as §1
# [17] = biological target: Sox2-HMG (His6 retained) R40A (Homo sapiens, UniProt P48431 38-121, R40A)
# Procedure, shortened: as §1
# [18] = biological target: Sox2-HMG (His6 retained) W51A (Homo sapiens, UniProt P48431 38-121, W51A)
# Procedure, shortened: as §1
# [19] = biological target: Sox2-HMG (His6 retained) S83A (Homo sapiens, UniProt P48431 38-121, S83A)
# Procedure, shortened: as §1
# [20] = biological target: Sox2-HMG (His6 retained) R111A (Homo sapiens, UniProt P48431 38-121, R111A)
# Procedure, shortened: as §1
# [21] = biological target: Sox2-HMG (His6 retained) E84A (Homo sapiens, UniProt P48431 38-121, E84A)
# Procedure, shortened: as §1
# [22] = biological target: Sox2-HMG (His6 retained) K95A (Homo sapiens, UniProt P48431 38-121, K95A)
# Procedure, shortened: as §1
# [23] = biological target: Sox2-HMG (His6 retained) F48A (Homo sapiens, UniProt P48431 38-121, F48A)
# Procedure, shortened: as §1
# [24] = biological target: Sox2-HMG (His6 retained) R74A (Homo sapiens, UniProt P48431 38-121, R74A)
# Procedure, shortened: as §1
# [25] = biological target: Sox2-HMG (His6 retained) Q61A (Homo sapiens, UniProt P48431 38-121, Q61A)
# Procedure, shortened: as §1
# [26] = biological target: Sox2-HMG (His6 retained) R88A (Homo sapiens, UniProt P48431 38-121, R88A)
# Procedure, shortened: as §1
# [27] = biological target: Sox2-HMG (His6 retained) K73A (Homo sapiens, UniProt P48431 38-121, K73A)
# Procedure, shortened: as §1
# [28] = biological target: Sox2-HMG (His6 retained) E86A (Homo sapiens, UniProt P48431 38-121, E86A)
# Procedure, shortened: as §1
# [29] = biological target: Sox2-HMG (His6 retained) R53A (Homo sapiens, UniProt P48431 38-121, R53A)
# Procedure, shortened: as §1
# [30] = biological target: Sox2-HMG (His6 retained) R113A (Homo sapiens, UniProt P48431 38-121, R113A)
# Procedure, shortened: as §1
# [31] = biological target: Sox2-HMG (His6 retained) T85A (Homo sapiens, UniProt P48431 38-121, T85A)
# Procedure, shortened: as §1
# [32] = biological target: Sox2-HMG (His6 retained) M49A (Homo sapiens, UniProt P48431 38-121, M49A)
# Procedure, shortened: as §1
# [33] = biological target: Sox2-HMG (His6 retained) R56A (Homo sapiens, UniProt P48431 38-121, R56A)
# Procedure, shortened: as §1
# [34] = biological target: Sox2-HMG (His6 retained) K80A (Homo sapiens, UniProt P48431 38-121, K80A)
# Procedure, shortened: as §1
# [35] = biological target: Sox2-HMG (His6 retained) Y110A (Homo sapiens, UniProt P48431 38-121, Y110A)
# Procedure, shortened: as §1
# [36] = biological target: Sox2-HMG (His6 retained) K103A (Homo sapiens, UniProt P48431 38-121, K103A)
# Procedure, shortened: as §1
# [37] = biological target: Sox2-HMG (His6 retained) K109A (Homo sapiens, UniProt P48431 38-121, K109A)
# Procedure, shortened: as §1
# [38] = biological target: Sox2-HMG (His6 retained) R43A (Homo sapiens, UniProt P48431 38-121, R43A)
# Procedure, shortened: as §1
# [39] = biological target: Sox2-HMG (His6 retained) R57A (Homo sapiens, UniProt P48431 38-121, R57A)
# Procedure, shortened: as §1
# [40] = biological target: Sox2-HMG (His6 retained) R98A (Homo sapiens, UniProt P48431 38-121, R98A)
# Procedure, shortened: as §1
# [41] = biological target: Sox2-HMG (His6 retained) N68A (Homo sapiens, UniProt P48431 38-121, N68A)
# Procedure, shortened: as §1
# [42] = biological target: Sox2-HMG (His6 retained) P112A (Homo sapiens, UniProt P48431 38-121, P112A)
# Procedure, shortened: as §1
# [43] = biological target: Sox2-HMG (His6 retained) N46A (Homo sapiens, UniProt P48431 38-121, N46A)
# Procedure, shortened: as §1
# [44] = biological target: Sox2-HMG (His6 retained) K65A (Homo sapiens, UniProt P48431 38-121, K65A)
# Procedure, shortened: as §1
# [45] = biological target: Sox2-HMG (His6 retained) H101A (Homo sapiens, UniProt P48431 38-121, H101A)
# Procedure, shortened: as §1
# [46] = biological target: Sox2-HMG (His6 retained) P64A (Homo sapiens, UniProt P48431 38-121, P64A)
# Procedure, shortened: as §1
# [47] = biological target: Sox2-HMG (His6 retained) M66A (Homo sapiens, UniProt P48431 38-121, M66A)
# Procedure, shortened: as §1
# [48] = biological target: Sox2-HMG (His6 retained) H105A (Homo sapiens, UniProt P48431 38-121, H105A)
# Procedure, shortened: as §1
# Sox2-HMG (His6 retained) W51A, sequence (P48431 other isoform, or with tags, fused parts or gaps W51A | W51A W51A): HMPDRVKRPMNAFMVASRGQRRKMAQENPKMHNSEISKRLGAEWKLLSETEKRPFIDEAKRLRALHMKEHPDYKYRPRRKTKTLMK
# Sox2-HMG (His6 retained) W79A, sequence (P48431 other isoform, or with tags, fused parts or gaps W79A | W79A W79A): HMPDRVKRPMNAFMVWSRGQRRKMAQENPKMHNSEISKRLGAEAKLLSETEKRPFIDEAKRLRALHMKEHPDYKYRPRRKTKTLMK
# Sox2-HMG (His6 retained) P112A, sequence (P48431 other isoform, or with tags, fused parts or gaps P112A | P112A P112A): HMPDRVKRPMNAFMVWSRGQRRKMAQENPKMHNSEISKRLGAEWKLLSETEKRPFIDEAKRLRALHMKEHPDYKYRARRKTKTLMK
# Sox2-HMG (His6 retained) R88A, sequence (P48431 other isoform, or with tags, fused parts or gaps R88A | R88A R88A): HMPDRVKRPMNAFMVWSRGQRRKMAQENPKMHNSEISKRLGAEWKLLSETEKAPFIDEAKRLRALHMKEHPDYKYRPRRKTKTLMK
# Sox2-HMG (His6 retained) R113A, sequence (P48431 other isoform, or with tags, fused parts or gaps R113A | R113A R113A): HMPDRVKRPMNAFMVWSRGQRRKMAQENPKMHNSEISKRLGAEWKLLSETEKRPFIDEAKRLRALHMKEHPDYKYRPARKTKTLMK
# Sox2-HMG (His6 retained) E62A, sequence (P48431 other isoform, or with tags, fused parts or gaps E62A | E62A E62A): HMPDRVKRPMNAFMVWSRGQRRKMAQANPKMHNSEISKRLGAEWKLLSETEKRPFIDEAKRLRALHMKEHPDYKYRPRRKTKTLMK
# Sox2-HMG (His6 retained) R96A, sequence (P48431 other isoform, or with tags, fused parts or gaps R96A | R96A R96A): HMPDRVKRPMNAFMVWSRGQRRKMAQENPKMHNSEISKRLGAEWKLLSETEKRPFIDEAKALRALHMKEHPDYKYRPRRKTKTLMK
# Sox2-HMG (His6 retained) E86A, sequence (P48431 other isoform, or with tags, fused parts or gaps E86A | E86A E86A): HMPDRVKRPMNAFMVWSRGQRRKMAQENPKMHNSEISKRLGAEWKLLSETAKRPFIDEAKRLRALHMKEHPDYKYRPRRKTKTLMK
# Sox2-HMG (His6 retained) M66A, sequence (P48431 other isoform, or with tags, fused parts or gaps M66A | M66A M66A): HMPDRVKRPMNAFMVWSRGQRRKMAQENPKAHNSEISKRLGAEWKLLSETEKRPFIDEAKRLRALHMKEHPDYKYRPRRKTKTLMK
# Sox2-HMG (His6 retained) R74A, sequence (P48431 other isoform, or with tags, fused parts or gaps R74A | R74A R74A): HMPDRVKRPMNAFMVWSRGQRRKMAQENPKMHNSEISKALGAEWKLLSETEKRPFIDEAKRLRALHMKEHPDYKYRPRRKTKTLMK
# Sox2-HMG (His6 retained) Y110A, sequence (P48431 other isoform, or with tags, fused parts or gaps Y110A | Y110A Y110A): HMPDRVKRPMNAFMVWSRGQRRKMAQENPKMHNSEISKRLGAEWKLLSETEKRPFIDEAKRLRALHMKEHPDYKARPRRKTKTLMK
# Sox2-HMG (His6 retained) E70A, sequence (P48431 other isoform, or with tags, fused parts or gaps E70A | E70A E70A): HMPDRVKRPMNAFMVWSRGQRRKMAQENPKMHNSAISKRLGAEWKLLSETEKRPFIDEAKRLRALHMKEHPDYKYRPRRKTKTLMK
# Sox2-HMG (His6 retained) K109A, sequence (P48431 other isoform, or with tags, fused parts or gaps K109A | K109A K109A): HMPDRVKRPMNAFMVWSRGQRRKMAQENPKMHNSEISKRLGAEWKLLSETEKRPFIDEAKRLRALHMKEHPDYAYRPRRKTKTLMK
# Sox2-HMG (His6 retained) P64A, sequence (P48431 other isoform, or with tags, fused parts or gaps P64A | P64A P64A): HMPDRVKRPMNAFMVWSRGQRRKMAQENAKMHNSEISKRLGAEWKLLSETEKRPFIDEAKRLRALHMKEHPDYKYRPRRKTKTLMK
# Sox2-HMG (His6 retained) K103A, sequence (P48431 other isoform, or with tags, fused parts or gaps K103A | K103A K103A): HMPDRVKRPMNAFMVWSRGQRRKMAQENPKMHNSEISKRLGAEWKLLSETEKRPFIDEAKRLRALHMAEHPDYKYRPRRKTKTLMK
# Sox2-HMG (His6 retained) R111A, sequence (P48431 other isoform, or with tags, fused parts or gaps R111A | R111A R111A): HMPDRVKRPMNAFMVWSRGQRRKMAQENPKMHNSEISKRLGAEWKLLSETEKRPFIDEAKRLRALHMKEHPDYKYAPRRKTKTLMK
# Sox2-HMG (His6 retained) E78A, sequence (P48431 other isoform, or with tags, fused parts or gaps E78A | E78A E78A): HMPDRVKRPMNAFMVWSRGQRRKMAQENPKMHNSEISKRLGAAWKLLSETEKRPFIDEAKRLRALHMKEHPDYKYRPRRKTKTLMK
# Sox2-HMG (His6 retained) R40A, sequence (P48431 other isoform, or with tags, fused parts or gaps R40A | R40A R40A): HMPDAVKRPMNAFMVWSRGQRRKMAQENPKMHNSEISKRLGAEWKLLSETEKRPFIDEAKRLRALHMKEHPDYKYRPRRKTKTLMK
# Sox2-HMG (His6 retained) K65A, sequence (P48431 other isoform, or with tags, fused parts or gaps K65A | K65A K65A): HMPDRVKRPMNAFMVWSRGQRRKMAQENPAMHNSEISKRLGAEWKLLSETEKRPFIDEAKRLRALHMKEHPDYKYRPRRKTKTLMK
# Sox2-HMG (His6 retained) H105A, sequence (P48431 other isoform, or with tags, fused parts or gaps H105A | H105A H105A): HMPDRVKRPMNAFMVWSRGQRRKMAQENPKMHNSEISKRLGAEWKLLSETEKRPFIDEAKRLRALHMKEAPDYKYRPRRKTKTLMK
# Sox2-HMG (His6 retained) N46A, sequence (P48431 other isoform, or with tags, fused parts or gaps N46A | N46A N46A): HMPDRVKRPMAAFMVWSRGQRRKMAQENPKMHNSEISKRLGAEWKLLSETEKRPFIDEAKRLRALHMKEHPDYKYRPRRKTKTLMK
# Sox2-HMG (His6 retained) E104A, sequence (P48431 other isoform, or with tags, fused parts or gaps E104A | E104A E104A): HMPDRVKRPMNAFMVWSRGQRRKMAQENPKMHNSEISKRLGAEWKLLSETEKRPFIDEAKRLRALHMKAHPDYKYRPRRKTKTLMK
# Sox2-HMG (His6 retained) K87A, sequence (P48431 other isoform, or with tags, fused parts or gaps K87A | K87A K87A): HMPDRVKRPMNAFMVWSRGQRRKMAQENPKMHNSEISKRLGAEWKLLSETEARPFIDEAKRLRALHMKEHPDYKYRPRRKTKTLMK
# Sox2-HMG (His6 retained) K73A, sequence (P48431 other isoform, or with tags, fused parts or gaps K73A | K73A K73A): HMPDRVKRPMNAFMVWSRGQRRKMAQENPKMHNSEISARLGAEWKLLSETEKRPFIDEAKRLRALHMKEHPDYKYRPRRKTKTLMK
# Sox2-HMG (His6 retained) S69A, sequence (P48431 other isoform, or with tags, fused parts or gaps S69A | S69A S69A): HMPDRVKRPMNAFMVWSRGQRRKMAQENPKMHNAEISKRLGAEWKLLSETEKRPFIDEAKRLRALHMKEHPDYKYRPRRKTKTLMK
# Sox2-HMG (His6 retained) F48A, sequence (P48431 other isoform, or with tags, fused parts or gaps F48A | F48A F48A): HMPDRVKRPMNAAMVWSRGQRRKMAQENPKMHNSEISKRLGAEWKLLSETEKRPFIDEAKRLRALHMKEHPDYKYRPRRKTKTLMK
# Sox2-HMG (His6 retained) Q61A, sequence (P48431 other isoform, or with tags, fused parts or gaps Q61A | Q61A Q61A): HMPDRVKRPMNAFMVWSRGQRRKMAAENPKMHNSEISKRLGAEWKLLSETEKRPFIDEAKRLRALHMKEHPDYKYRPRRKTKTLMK
# Sox2-HMG (His6 retained) H101A, sequence (P48431 other isoform, or with tags, fused parts or gaps H101A | H101A H101A): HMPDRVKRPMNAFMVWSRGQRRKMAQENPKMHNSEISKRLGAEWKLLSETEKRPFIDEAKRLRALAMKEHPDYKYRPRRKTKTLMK
# Sox2-HMG (His6 retained) N63A, sequence (P48431 other isoform, or with tags, fused parts or gaps N63A | N63A N63A): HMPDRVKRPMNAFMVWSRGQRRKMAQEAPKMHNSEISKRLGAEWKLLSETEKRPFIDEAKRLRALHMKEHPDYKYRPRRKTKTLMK
# Sox2-HMG (His6 retained) R43A, sequence (P48431 other isoform, or with tags, fused parts or gaps R43A | R43A R43A): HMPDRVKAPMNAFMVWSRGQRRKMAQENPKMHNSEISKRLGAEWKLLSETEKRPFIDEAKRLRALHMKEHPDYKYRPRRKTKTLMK
# Sox2-HMG (His6 retained) S83A, sequence (P48431 other isoform, or with tags, fused parts or gaps S83A | S83A S83A): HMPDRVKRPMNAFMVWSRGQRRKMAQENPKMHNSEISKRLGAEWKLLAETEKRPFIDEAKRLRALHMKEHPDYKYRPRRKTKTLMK
# Sox2-HMG (His6 retained) R114A, sequence (P48431 other isoform, or with tags, fused parts or gaps R114A | R114A R114A): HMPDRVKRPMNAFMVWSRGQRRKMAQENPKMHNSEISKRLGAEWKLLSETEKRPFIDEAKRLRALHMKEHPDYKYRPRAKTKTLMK
# Sox2-HMG (His6 retained) H67A, sequence (P48431 other isoform, or with tags, fused parts or gaps H67A | H67A H67A): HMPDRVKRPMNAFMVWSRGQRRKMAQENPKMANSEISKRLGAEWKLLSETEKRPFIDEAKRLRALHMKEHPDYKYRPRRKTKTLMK
# Sox2-HMG (His6 retained) K115A, sequence (P48431 other isoform, or with tags, fused parts or gaps K115A | K115A K115A): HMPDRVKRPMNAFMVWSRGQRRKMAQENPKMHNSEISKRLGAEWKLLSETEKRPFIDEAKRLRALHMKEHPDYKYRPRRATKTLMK
# Sox2-HMG (His6 retained) K42A, sequence (P48431 other isoform, or with tags, fused parts or gaps K42A | K42A K42A): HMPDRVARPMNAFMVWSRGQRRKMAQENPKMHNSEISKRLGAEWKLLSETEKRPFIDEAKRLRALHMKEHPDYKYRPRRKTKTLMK
# Sox2-HMG (His6 retained) R56A, sequence (P48431 other isoform, or with tags, fused parts or gaps R56A | R56A R56A): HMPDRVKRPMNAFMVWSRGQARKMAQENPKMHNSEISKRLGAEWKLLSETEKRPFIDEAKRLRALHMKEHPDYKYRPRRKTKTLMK
# Sox2-HMG (His6 retained) K95A, sequence (P48431 other isoform, or with tags, fused parts or gaps K95A | K95A K95A): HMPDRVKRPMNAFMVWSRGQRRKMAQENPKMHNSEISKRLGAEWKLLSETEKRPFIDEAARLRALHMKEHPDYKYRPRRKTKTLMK
# Sox2-HMG (His6 retained) R98A, sequence (P48431 other isoform, or with tags, fused parts or gaps R98A | R98A R98A): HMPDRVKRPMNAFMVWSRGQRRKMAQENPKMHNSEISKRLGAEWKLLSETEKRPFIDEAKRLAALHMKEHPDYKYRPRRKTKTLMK
# Sox2-HMG (His6 retained) S72A, sequence (P48431 other isoform, or with tags, fused parts or gaps S72A | S72A S72A): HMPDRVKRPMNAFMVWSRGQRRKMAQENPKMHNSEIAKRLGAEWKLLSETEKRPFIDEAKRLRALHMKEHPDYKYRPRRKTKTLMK
# Sox2-HMG (His6 retained) M45A, sequence (P48431 other isoform, or with tags, fused parts or gaps M45A | M45A M45A): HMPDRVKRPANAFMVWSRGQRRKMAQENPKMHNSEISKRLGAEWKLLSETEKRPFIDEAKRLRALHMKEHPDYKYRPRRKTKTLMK
# Sox2-HMG (His6 retained) N68A, sequence (P48431 other isoform, or with tags, fused parts or gaps N68A | N68A N68A): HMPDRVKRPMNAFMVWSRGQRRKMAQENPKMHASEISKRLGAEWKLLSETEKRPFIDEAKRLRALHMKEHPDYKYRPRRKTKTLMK
# Sox2-HMG (His6 retained) T85A, sequence (P48431 other isoform, or with tags, fused parts or gaps T85A | T85A T85A): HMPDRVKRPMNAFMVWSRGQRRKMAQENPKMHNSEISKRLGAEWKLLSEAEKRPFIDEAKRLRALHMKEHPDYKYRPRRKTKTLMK
# Sox2-HMG (His6 retained) K80A, sequence (P48431 other isoform, or with tags, fused parts or gaps K80A | K80A K80A): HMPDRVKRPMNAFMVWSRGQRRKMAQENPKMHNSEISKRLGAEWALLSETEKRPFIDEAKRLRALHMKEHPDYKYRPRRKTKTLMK
# Sox2-HMG (His6 retained) R53A, sequence (P48431 other isoform, or with tags, fused parts or gaps R53A | R53A R53A): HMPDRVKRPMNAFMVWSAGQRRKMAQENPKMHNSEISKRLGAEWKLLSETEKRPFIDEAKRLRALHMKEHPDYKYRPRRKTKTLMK
# Sox2-HMG (His6 retained) M49A, sequence (P48431 other isoform, or with tags, fused parts or gaps M49A | M49A M49A): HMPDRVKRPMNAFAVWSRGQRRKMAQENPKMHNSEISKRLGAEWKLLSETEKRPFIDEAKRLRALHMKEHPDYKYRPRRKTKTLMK
# Sox2-HMG (His6 retained) E84A, sequence (P48431 other isoform, or with tags, fused parts or gaps E84A | E84A E84A): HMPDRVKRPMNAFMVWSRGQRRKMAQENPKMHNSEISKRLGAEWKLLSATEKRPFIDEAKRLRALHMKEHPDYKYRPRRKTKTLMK
sequence,measurement,setting,value
CGCGCCTTTGTTCCCGGGT,binding signal,[1],2.2 ± 1 Kd(mutant)/Kd(WT)
same,binding signal,[2],1.4 ± 0.4 Kd(mutant)/Kd(WT)
same,binding signal,[3],1.1 ± 0.3 Kd(mutant)/Kd(WT)
same,binding signal,[4],1.1 ± 0.5 Kd(mutant)/Kd(WT)
same,binding signal,[5],2.4 ± 0.7 Kd(mutant)/Kd(WT)
same,binding signal,[6],2.8 ± 1.8 Kd(mutant)/Kd(WT)
same,binding signal,[7],1.4 ± 0.7 Kd(mutant)/Kd(WT)
same,binding signal,[8],2.9 ± 1.4 Kd(mutant)/Kd(WT)
same,binding signal,[9],5.8 ± 1 Kd(mutant)/Kd(WT)
same,binding signal,[10],0.7 ± 0.4 Kd(mutant)/Kd(WT)
same,binding signal,[11],9.3 ± 1.4 Kd(mutant)/Kd(WT)
same,binding signal,[12],490 ± 20 Kd(mutant)/Kd(WT)
same,binding signal,[13],0.6 ± 0.3 Kd(mutant)/Kd(WT)
same,binding signal,[14],6.1 ± 2.2 Kd(mutant)/Kd(WT)
same,binding signal,[15],1.1 ± 0.5 Kd(mutant)/Kd(WT)
same,binding signal,[16],1.6 ± 1.1 Kd(mutant)/Kd(WT)
same,binding signal,[17],2 ± 1.9 Kd(mutant)/Kd(WT)
same,binding signal,[18],17 ± 2.8 Kd(mutant)/Kd(WT)
same,binding signal,[19],0.9 ± 0.2 Kd(mutant)/Kd(WT)
same,binding signal,[20],3 ± 0.8 Kd(mutant)/Kd(WT)
same,binding signal,[21],1.6 ± 0.3 Kd(mutant)/Kd(WT)
same,binding signal,[22],1.1 ± 1.1 Kd(mutant)/Kd(WT)
same,binding signal,[23],420 ± 120 Kd(mutant)/Kd(WT)
same,binding signal,[24],0.7 ± 0.4 Kd(mutant)/Kd(WT)
same,binding signal,[25],0.6 ± 0.2 Kd(mutant)/Kd(WT)
same,binding signal,[26],1.3 ± 0.7 Kd(mutant)/Kd(WT)
same,binding signal,[27],3 ± 0.6 Kd(mutant)/Kd(WT)
same,binding signal,[28],0.8 ± 0.1 Kd(mutant)/Kd(WT)
same,binding signal,[29],0.7 ± 0.2 Kd(mutant)/Kd(WT)
same,binding signal,[30],0.6 ± 0.5 Kd(mutant)/Kd(WT)
same,binding signal,[31],2.8 ± 0.3 Kd(mutant)/Kd(WT)
same,binding signal,[32],30 ± 5.4 Kd(mutant)/Kd(WT)
same,binding signal,[33],190 ± 70 Kd(mutant)/Kd(WT)
same,binding signal,[34],2.8 ± 0.9 Kd(mutant)/Kd(WT)
same,binding signal,[35],7.5 ± 3.5 Kd(mutant)/Kd(WT)
same,binding signal,[36],1.4 ± 1.3 Kd(mutant)/Kd(WT)
same,binding signal,[37],3.2 ± 0.8 Kd(mutant)/Kd(WT)
same,binding signal,[38],8.5 ± 2.2 Kd(mutant)/Kd(WT)
same,binding signal,[39],0.8 ± 0.3 Kd(mutant)/Kd(WT)
same,binding signal,[40],0.8 ± 0.5 Kd(mutant)/Kd(WT)
same,binding signal,[41],1.1 ± 0.5 Kd(mutant)/Kd(WT)
same,binding signal,[42],2.7 ± 1.2 Kd(mutant)/Kd(WT)
same,binding signal,[43],15 ± 8.4 Kd(mutant)/Kd(WT)
same,binding signal,[44],8.5 ± 1 Kd(mutant)/Kd(WT)
same,binding signal,[45],1.9 ± 0.2 Kd(mutant)/Kd(WT)
same,binding signal,[46],2.6 ± 0.1 Kd(mutant)/Kd(WT)
same,binding signal,[47],1.8 ± 0.9 Kd(mutant)/Kd(WT)
same,binding signal,[48],1.7 ± 1.9 Kd(mutant)/Kd(WT)
